# Among all 360,000 compounds or so, about 2,300 (0.64%) were called active. The entries come from a sample that favours actives as a whole. Values without a mark were called inactive.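 Rule for the calls: active = compounds giving at least 50% protection of heart cells from peroxide-induced death in the single-dose screen, raw or plate-pattern-corrected value; inactive = the rest.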
# Assay: H9c2 cardiomyocyte survival under peroxide injury – uHTS, H9c2 cells, ATPLite luminescence, primary screen (AID 588492);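 note: 0% = DMSO wells with peroxide and 100% = DMSO wells without peroxide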
# Conditions: H9c2 cardiomyocytes, 2 h, at 20 µM, active compounds read high
row,Structure (SMILES),protection from H2O2 cell death
1,C[C@H]1Cn2cnc(C(=O)N[C@H](C)c3ccccc3)c2C(=O)N1,7.3%
2,CC(=O)c1c(C)[nH]c(C(=O)OCC(=O)Nc2sc3c(c2C#N)CCCC3)c1C,-12.2%
3,CC(C)C1CCN(C(=O)C2CCC(=O)N(C3CCCCCC3)C2)CC1 (configuration not stated),-2.1%
4,COc1ccc(-c2nn3c(-c4ccccc4)nnc3s2)cc1OC,63.1% (active)
5,COc1ccc(NC(=O)c2oc3ccc(S(=O)(=O)N4CCOCC4)cc3c2C)cc1,52.7% (active)
6,Cc1ccc(O)c(/C=N/NC(=O)COc2ccc3c(C)cc(=O)oc3c2)c1,38.5%
7,COC(=O)c1cc(CNC(=O)CC(C)c2ccccc2)ccc1OC (configuration not stated),9.7%
8,CC(C)C(=O)N1CCN(c2nc(-c3ccccc3)c3c(c2C#N)CC(C)(C)OC3)CC1,15.1%
9,CC(C)=CCc1c(O)c(CC=C(C)C)c2occ(-c3ccc(O)cc3)c(=O)c2c1O,-14.3%
10,COc1ccc(N2CCN(Cc3ccc(Br)s3)CC2)cc1,-6.8%
11,C/C(=N\NS(=O)(=O)c1ccccc1)c1c(O)cc(C)oc1=O,-1%
12,O=C(CNS(=O)(=O)c1ccc2c(c1)OCCCO2)N1CCN(c2ccc(F)cc2)CC1,-3.7%
13,COC(=O)[C@@H]1CCCN1C(=O)c1cc(COc2cccc3cccnc23)on1,11.6%
14,Cn1c(SCC(=O)N/N=C/c2ccc(O)c(O)c2)nc2ccccc21,70.9% (active)
15,Cc1nc(N2CCOCC2)c2c(C)c(C(=O)Nc3ccc(C(F)(F)F)cc3)sc2n1,-3.8%
16,O=C(N/N=C/c1cc([N+](=O)[O-])ccc1O)/C(=C\c1cccs1)NC(=O)c1ccccc1,54.9% (active)
17,COc1ccc(OC)c(C(O)c2ncc(-c3cccc(C(F)(F)F)c3)[nH]2)c1 (configuration not stated),-12.4%
18,O=C(OC1CCOC1=O)c1ccc(-c2nc3ccccc3s2)s1 (configuration not stated),-18.2%
19,CC(NC(=O)c1ccco1)C(=O)Nc1nc(-c2ccccn2)cs1 (configuration not stated),10.4%
20,Oc1c(Cl)cc(Cl)cc1/C=N/c1ncn[nH]1,26.3%
21,O=C(N/N=C/c1cccc2cccnc12)[C@H]1C[C@@H]1c1ccccc1,84.8% (active)
22,COC(=O)c1ccc(Nc2ncnc3sccc23)cc1,5.6%
23,CC(C)(C)OC(=O)C[C@@H]1C/C=C\C[C@@H](CC(=O)N[C@H](CO)Cc2ccccc2)C(=O)NCCOC1=O,12.4%

row,Structure (SMILES),protection from H2O2 cell death
1,C[C@@H]1Cn2cnc(C(=O)Nc3ccc(CNC(=O)OC(C)(C)C)cc3)c2C(=O)N1,-12.9%
2,CCCC(=O)NC(Nc1ccccc1OC)C(Cl)(Cl)Cl (configuration not stated),3%
3,O=C(COc1ccccc1)Nc1nonc1NC(=O)COc1ccccc1,-3.9%
4,O=C(c1ccc(N2CCOCC2)c([N+](=O)[O-])c1)N1CCN(S(=O)(=O)c2cccs2)CC1,-4.8%
5,CCc1nc2ccc(C(=O)NC3CCN(Cc4ccccc4)CC3)cn2c1N(C)CCN1CCOCC1,7%
6,CCC1(CC)NC(=O)N(CC(=O)OCC(=O)Nc2ccc(C(F)(F)F)cc2)C1=O,4.8%
7,CCc1nc(Nc2ccc3nccnc3c2)c2oc3ccccc3c2n1,53.3% (active)
8,N#Cc1ccccc1NC(=O)c1cccc(COc2ccc(Cl)cc2Cl)c1,-3.6%
9,COc1cccc(Cn2cnc3c([N+](=O)[O-])c(C)c(C)cc32)c1,1.8%
10,Cc1oc(C(N)=O)cc1COc1ccc(C(N)=O)cc1,-0.9%
11,COCc1c(C(=O)N/N=C\c2cccnc2)nnn1-c1nonc1N,-0.9%
12,Cc1c(C(=O)Nc2ccccc2Cl)oc2ccc(S(=O)(=O)N3CCC4(CC3)OCCO4)cc12,0.9%
13,COC(=O)c1ccc(CSc2nnc(N)s2)o1,-10.8%
14,CCN(CC)Cc1nc2sc(C)c(C)c2c(=O)[nH]1,12.4%
15,Cn1c2c(c(=O)n(C)c1=O)C1c3ccccc3OCC1C(C)(C)O2 (configuration not stated),11%
16,CC(=O)Nc1cccc(-c2nc3ccccc3s2)c1C,-3.3%
17,O=C(CN1C(=O)C2C3C=CC(C3)C2C1=O)Nc1nc(-c2ccccn2)cs1 (configuration not stated),51.3% (active)
18,CC(C)C1N=C2c3ccccc3N=C(SCC(=O)c3ccc(O)c(O)c3)N2C1=O (configuration not stated),96.8% (active)
19,CCOC(=O)[C@H]1CCC[C@@H](NS(=O)(=O)c2ccc(NC(C)=O)cc2)C1,3.9%
20,C=CCn1c(Cn2nnc3ccccc32)nnc1SCC(=O)N/N=C/c1cc(Br)cc(OC)c1O,9.5%
21,O=[N+]([O-])c1ccc2c(c1)C(N1CCOCC1)/C(=C/C1(O)CCCCC1)O2 (configuration not stated),1.3%
22,CC(C)(C)OC(=O)C[C@@H]1C/C=C\C[C@@H](CC(=O)N[C@H](CO)Cc2ccccc2)C(=O)NC[C@@H](c2ccccc2)OC1=O,51.6% (active)
23,CCc1ccc(OCC(=O)NCC(c2ccc(Cl)cc2)N2CCCCC2)cc1 (configuration not stated),2.7%

row,Structure (SMILES),protection from H2O2 cell death
1,COc1ccc(CCNc2cc(C)nc3c(-c4ccc(Cl)cc4)c(C)nn23)cc1OC,0.4%
2,C[C@H](O)[C@@H]1C(=O)N2CCc3c([nH]c4ccccc34)[C@@H]2C[C@@H]1N(C)C(=O)Nc1ccc(F)cc1,-2.1%
3,O=C(NCC(O)c1nc2ccccc2[nH]1)c1ccc(Br)cc1 (configuration not stated),-3.3%
4,N#C/C(=C\c1ccc(-c2cccc([N+](=O)[O-])c2)o1)C(=O)NCCN1CCOCC1,55% (active)
5,COC(=O)c1noc(C)c1-c1ccnn1C(=O)c1ccc(Cl)cc1,3.5%
6,COc1cc(-c2nnc(NC(=O)C3=COCCO3)o2)cc(OC)c1OC,-5.7%
7,CCOC(=O)c1ccc(NC(=O)c2nc[nH]c2C(=O)NCc2ccccc2)cc1,21.8%
8,COCCNC(=S)c1ccc(OC)cc1,5.4%
9,Cc1c(C)n2c(SCC(=O)NC3CCCC3)nnc2[nH]c1=O,1.3%
10,CCC1(CC)NC(=O)N(CC(=O)OCC(=O)c2cc(C)c(C)cc2C)C1=O,4.7%
11,Cc1ccc2sc(NNC(=O)c3ccc4c(c3)OCCO4)nc2c1C,81.8% (active)
12,CN(C)CCNc1ccc(-c2n[nH]c(=O)c3ccccc23)cc1[N+](=O)[O-],61.1% (active)
13,Cc1nonc1OCCn1nnnc1N,-1.7%
14,CCCCn1nc(C(=O)OCC(=O)Nc2sccc2C(N)=O)c2ccccc2c1=O,29.8%
15,CSc1nc(-c2ccccc2)nc(C(Cl)Cl)n1,-2.9%
16,N#Cc1ncc(C(F)(F)F)cc1Oc1cccnc1,-0.3%
17,CC(=O)c1cccc(-c2cnc3c(NC=O)cc(-c4ccccc4Oc4ccccc4)cn23)c1,-13.2%
18,NC(=O)c1cc(-c2cccnc2)nc2ccc(Br)cc12,0.3%
19,O=C1OCCC1=COCCCCOC=C1CCOC1=O,3%
20,Cc1nc(NC(=O)c2ccc3c(c2)OCCO3)ccc1Br,-4.4%
21,O=C(OCc1cn([C@H]2C[C@H](c3ccccc3)N(C(=O)c3cccs3)C[C@@H]2O)nn1)c1ccccc1,-0.9%
22,COc1ccc2oc(C(=O)N(CC(C)C)C3CCS(=O)(=O)C3)c(C)c2c1 (configuration not stated),2.8%
23,CC1(C)Cc2c(C#N)c(SCc3nc4ccccc4[nH]3)nc(N3CCOCC3)c2CO1,50.1% (active)

row,Structure (SMILES),protection from H2O2 cell death
1,Cc1nc(C)c(-c2nnc(-c3cccc(S(=O)(=O)N(C)C)c3)o2)cc1C(=O)NN,-1.4%
2,COc1cc(Br)cc(/C=N/c2ncn[nH]2)c1O,88.7% (active)
3,COC(=O)c1ccc(CSc2ccc3nnc(-c4ccccc4)n3n2)o1,80.8% (active)
4,CCN(CC)CCCN1C(=O)C(=O)/C(=C(/O)c2c(C)nc3ccccn23)C1c1ccc(C)o1 (configuration not stated),4.2%
5,CCOc1cc(-c2cc(-c3ccc(NC(C)=O)cc3)nc(N)c2C#N)ccc1O,65.8% (active)
6,Cc1ccc(S(=O)(=O)N2CCCC2C(=O)OCc2nc3sc(C)c(C)c3c(=O)[nH]2)cc1 (configuration not stated),34.2%
7,CC(=O)c1cccc(-c2cnc3c(NC=O)cc(-c4cccc(C(=O)N(C)C)c4)cn23)c1,73.1% (active)
8,COc1ccc2[nH]c(=O)c(CN(CC3CCCO3)C(=O)Nc3ccccc3)cc2c1 (configuration not stated),11.7%
9,Cc1onc(-c2ccccc2Cl)c1C(=O)OCc1nnc(-c2ccccc2)o1,-13.6%
10,COc1ccc(CC(=O)NCC(=O)N/N=C/c2cc(Br)ccc2OC)cc1,52.8% (active)
11,O=c1[nH]cnc2c1c(-c1ccccc1)cn2-c1ccc(F)cc1,-5.8%
12,COc1cc(C(C)=O)ccc1OC(C)C(=O)Nc1ccc(S(=O)(=O)N2CCCC2)cc1 (configuration not stated),4.6%
13,Cc1c(C(=O)Nc2cccc(S(=O)(=O)N3CCOCC3)c2)oc2ccccc12,4.3%
14,COc1ccc(N(CC(=O)N/N=C/c2cccs2)S(=O)(=O)c2ccc(OC)c(OC)c2)cc1,52.7% (active)
15,Cc1ccc(C(=O)C(C)OC(=O)Cc2n[nH]c(=O)c3ccccc23)cc1C (configuration not stated),12.9%
16,COCCNc1ccc(-c2n[nH]c(=O)c3ccccc23)cc1[N+](=O)[O-],40.1%
17,CCN(CC)CCCNC(=O)c1c(O)c2cc(F)cc3c2n(c1=O)C(C)CC3 (configuration not stated),22.2%
18,Cc1cc2c3ccccc3[nH]c(=O)n2n1,2.8%
19,COc1cccc(CNC(=O)C2CC(=O)N(C3CCCCCCC3)C2)c1 (configuration not stated),-0.1%
20,O=C(c1ccncc1)N1CCN(S(=O)(=O)c2cc(C(F)(F)F)cc(C(F)(F)F)c2)CC1,-1.3%
21,O=C(CCN1CCCCC1)Nc1ccc(F)c(F)c1,0.6%
22,O=S(=O)(Nc1ccc2ccccc2c1)N1CCCCC1,-4%
23,CC1(C)OC(=O)C2=C(CC(c3ccccc3)OC2CCc2ccccc2)O1 (configuration not stated),-19.2%
